In the library only some 3% were active in any assay of this set; here they are far more common.
HEK293 viab – GF-AFC viability counterscreen for inhibitors of alpha-synuclein gene (SNCA) expression. HEK-293-SNCA-luc viability, GF-AFC fluorescence, 24 h. Potency, µM (top dose mostly 57.1 µM), inactives show at the top dose activity change, negative = cytotoxicity, actives largely listed as cytotoxic. 150,000 tested, 0.12% active;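 further: potency means the concentration at half of the fitted maximal effect; 0% = DMSO-treated cells and -100% = medium-only wells without cells; nearly all actives have a fitted effect of over 30% in size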
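Cytotoxicity counterscreen: after 24 h compound treatment of genome-edited SNCA-luciferase HEK-293 cells, live-cell protease substrate GF-AFC read by fluorescence after 30 min; activity scaled between DMSO (0%) and medium-only (-100%), curves Hill-fitted.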
IP6K1 inh – Primary qHTS assay for small molecule inhibitors of Inositol hexaphosphate kinase 1 (IP6K1); IP6K1 kinase, ADP-Glo luminescence, 2 h; stronger effect = lower value; AID 1645851, 2021; Inositol hexakisphosphate kinase 1 (Homo sapiens), Q92551; 140,000 tested, 0.81% active; activity change, % (series mostly up to about 58 µM); in the data active means activity change below about -25%; further: on the % scale 0 is the no-effect control and ±100 the full control effect
Target sequence (Q92551 whole entry, looked up): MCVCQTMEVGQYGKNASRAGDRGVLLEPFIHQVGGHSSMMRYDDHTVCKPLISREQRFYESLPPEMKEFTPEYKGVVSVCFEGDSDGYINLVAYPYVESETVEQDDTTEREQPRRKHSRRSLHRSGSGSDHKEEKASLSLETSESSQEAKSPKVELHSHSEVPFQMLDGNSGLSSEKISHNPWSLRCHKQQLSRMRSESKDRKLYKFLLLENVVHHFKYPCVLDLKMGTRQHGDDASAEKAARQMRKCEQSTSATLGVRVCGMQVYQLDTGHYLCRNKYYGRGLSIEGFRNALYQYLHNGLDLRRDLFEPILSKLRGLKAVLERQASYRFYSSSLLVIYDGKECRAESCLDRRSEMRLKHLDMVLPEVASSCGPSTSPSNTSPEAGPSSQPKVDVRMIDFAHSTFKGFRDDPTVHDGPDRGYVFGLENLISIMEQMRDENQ
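ADP-Glo luminescence measures ADP made by human IP6K1 during a 2 h RT reaction with ATP/IP6 (mix at 1.3 mM/130 uM); top library doses 57.5 and 19.1 uM final.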
SNCA expr inhib – Primary qHTS assay for inhibitors of alpha-synuclein gene (SNCA) expression; 140,000 tested, 0.17% active; Potency, µM (series often up to 57.2 µM), for inactives: at the highest dose activity change, negative = inhibition, actives largely listed as inhibitors; HEK-293 SNCA-luciferase knock-in, luminescence, 24 h;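 further: potency means the concentration at half of the fitted maximal effect; plate controls were DMSO cells for no effect and cell-free wells for full effect; nearly all actives have a fitted effect of over 45% in size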
KDM5B inh – Primary screen for KDM5B Histone Demethylases FDH-coupled qHTS | AID 1347165, 2019 | 220,000 tested, 2.6% active | KDM5B demethylase, FDH-coupled NADH fluorescence (FDH is formaldehyde dehydrogenase) | Potency, µM (titrated, usually from 57.7 µM), most hits filed as inhibitors | Lysine-specific demethylase 5B (Homo sapiens), Q9UGL1; further: potency means the concentration at half of the fitted maximal effect; 0% is about no effect; nearly all actives have a fitted effect of over 70% in size
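Measured: NADH fluorescence change, 30 min, RT. System: KDM5BΔAP 200 nM final, H3K4me3 peptide, α-KG, Fe(II), ascorbate, NAD⁺ plus FDH, pH 7.5 HEPES. Compounds: titrated, 10 min pre-incubation with enzyme.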
The depositor's hits bear a star; [ ] = remark or other dose. Unless noted, the call rests on the fitted dose curve; in most records, active means well fitted curve in the direction sought with a large enough effect; inconclusive means small, poorly fitted or top-dose-only effect, or another doubt; inactive means no such curve, though single readings can be large; an effect the other way counts as inactive or inconclusive.

What do the screens show for `CC1OC2OC3C(OCC(O)C3O)OC(=O)C34CCC(C)(C)CC3C3=CCC5C6(C)CC(O)C(OC7OC(CO)C(O)C(O)C7OC7OCC(OC(=O)CC(C)(O)CC(=O)OC1C(OC1OCC(O)C(O)C1O)C2O)C(O)C7O)C(C)(CO)C6CCC5(C)C3(C)CC4O` (stereo not drawn)?
HEK293 viab: 5.2µM*; IP6K1 inh: 10

How did CC1=C(C(=O)Nc2ccccc2)C(c2ccc(C)cc2)n2ncc(C(=O)Nc3ccccc3)c2N1 (stereo not drawn) do in these assays?
KDM5B inh: inactive

Results for CCCc1nc(C(=O)NC2CCCc3nc(N(C)C)ncc32)cs1 (stereo not drawn) ?
HEK293 viab: -18%; IP6K1 inh: -12; SNCA expr inhib: 1%; KDM5B inh: 25µM*

How did Cn1ncc2c(C(=O)NCc3cccnc3)cc(-c3ccc(Cl)nc3)nc21 do in these assays?
HEK293 viab: -10%; IP6K1 inh: -5; SNCA expr inhib: 15%; KDM5B inh: 45µM*

Results for O=C(c1cccs1)N1CCC(O)(c2ccccc2)[C@H](N2CCCC2)C1 (stereo partly drawn) ?
HEK293 viab: -7%; IP6K1 inh: 33; SNCA expr inhib: 32%; KDM5B inh: inconclusive

How did Cc1ccc(NC(=O)CN(C)C(=O)CCc2ncc(-c3ccc(C)c(C)c3)o2)cc1 do in these assays?
KDM5B inh: inactive

What do the screens show for `CS(=O)(=O)c1ncc(Cl)c(C(=O)N2CCN(c3cccc(Cl)c3)CC2)n1`?
HEK293 viab: inconclusive; IP6K1 inh: -26*; SNCA expr inhib: inconclusive; KDM5B inh: inactive

Results for CCOC(=O)c1cnc2c(Cl)cccc2c1Nc1cccc(C)c1 ?
KDM5B inh: inactive

Results for COc1ccccc1-c1nc2nccc(-c3ccc4c(c3)OCCCO4)n2n1 ?
HEK293 viab: -16%; IP6K1 inh: -3; SNCA expr inhib: 4%; KDM5B inh: 14µM*

How did COc1ccc(Cl)cc1-c1ncc2c(n1)OCCN(c1ccccc1)C2=O do in these assays?
HEK293 viab: -7%[87.6 µM]; IP6K1 inh: 11; SNCA expr inhib: -6%[87.6 µM]; KDM5B inh: 28µM*

What do the screens show for `Cc1cccc(NC(=O)C2CC(=O)N(c3n[nH]c4cccc(F)c34)C2)c1` (stereo not drawn)?
HEK293 viab: -5%; IP6K1 inh: -10; SNCA expr inhib: -9%; KDM5B inh: inconclusive

Results for O=c1cc(-c2ccccn2)oc2c(-c3ccc(CO)cc3)nccc12 ?
HEK293 viab: -4%[87.6 µM]; IP6K1 inh: 8; SNCA expr inhib: inconclusive; KDM5B inh: 28µM*

Results for Cc1noc(C)c1-c1cc2cc(C(C)C)oc2c(-c2cccc(CO)c2)n1 ?
HEK293 viab: -29%[87.6 µM]; IP6K1 inh: 3; SNCA expr inhib: 41%[87.6 µM]; KDM5B inh: inconclusive

Results for CCc1nc2ccc(C(=O)Nc3ccc(C)cn3)cc2nc1CC ?
KDM5B inh: inactive

Results for Cn1ncc2c(N[C@@H](Cc3ccccc3)C(N)=O)nc(-c3ccncc3)nc21 ?
HEK293 viab: -15%; IP6K1 inh: 39; SNCA expr inhib: inconclusive; KDM5B inh: inconclusive

How did CC(C)(C)CC(=O)N[C@H]1C[C@H]2C(=O)Nc3ccc(-c4cccs4)cc3C(=O)N2C1 do in these assays?
HEK293 viab: -1%[87.6 µM]; IP6K1 inh: 13; SNCA expr inhib: 0%[87.6 µM]; KDM5B inh: 18µM*

How did COCCNC(=O)c1cc(-c2ccc(OC)cc2)nc2onc(C3CCNC3)c12 (stereo not drawn) do in these assays?
HEK293 viab: -3%; IP6K1 inh: 0; SNCA expr inhib: 12%; KDM5B inh: 79µM*

What do the screens show for `O=C(NCc1cccc(C(F)(F)F)c1)C1CCCN1Cc1ccc(-c2cncnc2)cc1` (stereo not drawn)?
HEK293 viab: -6%; IP6K1 inh: -2; SNCA expr inhib: -3%

Results for CNC(=O)[C@@H]1CN(C(=O)c2ccc3cc[nH]c3c2)C[C@H]1C1CCN(C)CC1 ?
HEK293 viab: 2%[12.5 µM]; IP6K1 inh: -3; SNCA expr inhib: -15%; KDM5B inh: 20µM*

What do the screens show for `COc1ccc([S+](=O)([O-])c2nnn3c2nc(N2CCC(F)CC2)c2ccccc23)cc1`?
HEK293 viab: -3%; IP6K1 inh: 10; SNCA expr inhib: -2%; KDM5B inh: 79µM*

Screening results deposited in PubChem by National Center for Advancing Translational Sciences (NCATS).
